AmpC detergent: blocks E. coli AmpC beta-lactamase in detergent assay; 370,000 tested, 0.041% active; Potency, µM (series often up to 114 µM), for the others: top-dose activity change, negative = inhibition, actives largely listed as inhibitors; AID 485294; AmpC hydrolysis of nitrocefin, absorbance 480 nm, 0.01% Triton;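 note: 0% = no-compound wells and -100% = no-enzyme wells; nearly all actives have a fitted effect of over 25% in size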
Target sequence (P00811 whole entry, looked up): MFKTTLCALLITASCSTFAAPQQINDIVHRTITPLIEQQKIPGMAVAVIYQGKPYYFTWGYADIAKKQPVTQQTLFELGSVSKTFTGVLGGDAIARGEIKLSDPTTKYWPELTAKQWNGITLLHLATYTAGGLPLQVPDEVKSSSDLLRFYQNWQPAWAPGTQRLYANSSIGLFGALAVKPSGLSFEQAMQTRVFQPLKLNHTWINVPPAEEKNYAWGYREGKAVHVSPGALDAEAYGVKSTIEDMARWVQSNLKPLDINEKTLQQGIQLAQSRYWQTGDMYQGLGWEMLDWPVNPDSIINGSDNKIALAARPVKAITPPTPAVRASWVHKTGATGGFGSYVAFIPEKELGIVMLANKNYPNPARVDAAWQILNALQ
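AmpC (5.3 nM in the dispensed reagent) in 20 mM phosphate pH 7.0 with 0.01% (detergent screen) or 0.0001% Triton X-100 was preincubated with compounds for 15 min at room temperature. Nitrocefin was then added from an 800 uM solution, and hydrolysis was followed at 480 nm.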
Sm TGR block: inhibitors of Schistosoma mansoni thioredoxin glutathione reductase | purified TGR, DTNB reduction, TNB absorbance 405 nm | Q962Y6 | Potency, µM (highest dose often 114 µM), for inactives: at the top dose activity change, negative = inhibition, most hits filed as inhibitors | 360,000 tested, 3% active; note: nearly all actives have a fitted effect of over 60% in size
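TGR 20 nM + NADPH 100 uM (dispensed conc.), cpd preinc 15 min RT; start with NADPH (500 uM addition) then DTNB (15 mM addition). Kinetic TNB absorbance, 405 nm filter. Four-parameter Hill fit across titration.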
Giardia FBPA inh: Giardia lamblia aldolase inhibition; A8B2U2; purified Giardia FBPA; Potency, µM (doses to about 59.6 µM), for the others: at the highest dose activity, negative = inhibition, actives largely listed as inhibitors; 290,000 tested, 0.71% active; AID 2451; note: nearly all actives have a fitted effect of over 55% in size
Target sequence (A8B2U2 whole entry, looked up): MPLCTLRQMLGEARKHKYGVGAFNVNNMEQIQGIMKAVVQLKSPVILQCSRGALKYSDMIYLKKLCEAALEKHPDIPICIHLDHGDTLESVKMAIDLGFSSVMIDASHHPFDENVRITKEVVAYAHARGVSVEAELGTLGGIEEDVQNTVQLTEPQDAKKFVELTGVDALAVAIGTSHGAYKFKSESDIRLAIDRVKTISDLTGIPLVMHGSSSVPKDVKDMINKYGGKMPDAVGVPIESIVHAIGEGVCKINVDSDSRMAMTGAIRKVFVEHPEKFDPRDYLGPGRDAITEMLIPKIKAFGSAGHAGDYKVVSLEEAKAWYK
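40 nM FBPA preincubated 10 min at RT with compound (up to 57.5 uM final), then substrate plus GAPDH/TPI/NAD/arsenate coupling and diaphorase/resazurin added. Fluorescence read after 20 min at RT, 525/598 nm.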
AmpC inh no detg: AmpC beta-lactamase inhibition without detergent | 330,000 tested, 0.52% active | AmpC nitrocefin hydrolysis, absorbance 480 nm, 0.0001% Triton | P00811 | AID 485341 | Potency, µM (highest dose often 57.1 µM), inactives show at the top dose activity change, negative = inhibition, hits mostly inhibitors;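 note: plate controls were no compound for no effect and no enzyme for full effect; nearly all actives have a fitted effect of over 20% in size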
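20 mM phosphate pH 7.0 + 0.01% (detergent screen) or 0.0001% Triton X-100; 5.3 nM AmpC reagent; cpd preinc 15 min RT; nitrocefin (800 uM stock) to start; A480 q20 s × 4 min; Activity was normalised to no-enzyme and no-compound control wells.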
The depositor's hits bear a star; ? = inconclusive; . = no result given; [ ] = remark or other dose. An excerpt weighted towards active compounds, which were near 3.6% of everything screened. Calls come from the whole dose curve; as a rule, active = well fitted curve in the direction sought with a large enough effect; inconclusive = small, poorly fitted or top-dose-only effect, or another doubt; inactive = no such curve, though single readings can be large; an effect the other way counts as inactive or inconclusive. Unless noted, % is set by controls: 0 for no effect and ±100 for the full control effect; potency is the fitted concentration of half-maximal effect.

SMILES	AmpC detergent	Sm TGR block	Giardia FBPA inh	AmpC inh no detg
Cc1oc(-c2ccc(Cl)cc2)nc1CN1CCCC(C(=O)NCCCN2CCOCC2)C1 (stereo not given)	2.8%	79.4µM*	8.9%	94.7%
Cc1ccc(/C=C/C(=O)OCC(=O)NCCN2C(=O)CSC2=O)o1	4.5%	25.1µM*	3.1%	-19.8%
CCn1c(=O)cc(OCC(=O)NCc2ccc(F)cc2Cl)c2ccccc21	-0.4%	-3.1%	.	.
CC(=O)NC1=C(NC2CCS(=O)(=O)C2)C(=O)c2ccccc2C1=O (stereo not given)	3.2%	0.708µM*	?	-6.9%
COCCNC(=O)CCCn1c(SCc2ccccc2Cl)nc2c(sc3ccccc32)c1=O	11.0%	23.9%	.	.
COc1cccc(C(=O)Nc2cccc3c2ccc2cccn23)c1	-8.5%	-0.3%	2.3%	-36.6%
c1nc(NC2CCCCCC2)c2[nH]cnc2n1	-6.6%	-2.6%	-12.0%	-22.9%
O=C(NCCCN1CCCC1=O)Nc1ccc(Cl)cc1Cl	7.1%	19.9%	-8.0%	0.2%
COc1ccccc1N1CCN(C(=O)c2cc(-c3ccco3)on2)CC1	-14.8%	56.2µM*	-9.2%	41.4%
O=C(CCC(=O)c1ccc(F)cc1)Nc1cccc(S(=O)(=O)Nc2cccc(Cl)c2)c1	-3.9%	-12.5%	-2.2%	-41.3%
CC(=O)c1ccc(/C=C/c2nc3ccccc3n2C)o1	2.4%	3.55µM*	-18.7%	-3.6%
CCCCCC1=C2CNC(CCC)(C(=O)OC)C=C2C(C)C1=O (stereo not given)	.	.	-28.6%	.
Cc1ccc(C(=O)NC(=S)Nc2ccc(-c3ccc(CO)o3)cc2)cc1	6.0%	?	-8.2%	25.1µM*
Cc1nnsc1C(=O)Oc1ccc(C#N)cc1	9.9%	15.8µM*	.	.
O=C(CSc1nnc(-c2cccnc2)n1Cc1ccco1)c1ccc2ccccc2c1	?	22.4µM*	0.0%	57.4%
COc1ccc(/C(O)=C/C(=O)C(=O)NNC(=O)c2ccccc2)cc1	0.9%	14.1µM*	?	-37.8%
O=C(OCCCc1cc2ccccc2c(=O)o1)c1ccc(F)cc1	3.1%	35.5µM*	.	-9.7%
CC(=O)OCC(NC(=O)C1CCCN1C(=O)OC(C)(C)C)C1OC(n2ccc(=O)[nH]c2=O)C(OC(C)=O)C1OC(C)=O (stereo not given)	.	.	5.3%	.
C/C(=N\Nc1cccc2ccccc12)c1c(O)n(Cc2ccccc2)c(=O)[nH]c1=O	-14.1%	12.6µM*	?	-38.1%
CN(C)c1ccc(S(=O)(=O)N2CCC(Cc3ccccc3)CC2)cn1	.	.	.	-18.8%
CC(C)/C=N/Nc1nc(-c2ccc(Br)cc2)cs1	?	0.8%	-15.4%	-37.5%
CC1(C)Cc2c(C#N)c(NCCN3CCOCC3)nc(-c3ccccc3)c2CO1	-5.5%	-4.7%	4.8%	82.0%
COc1ccccc1N(C(=O)CCl)c1cn(C(C)=O)c2ccccc12	-0.7%	3.16µM*	0.6%	42.4%
CC/C(=N\NC(=O)c1ccc(N2CCCC2=O)cc1)c1ccccc1	-11.6%	2.9%	-5.7%	-18.6%
O=S1(=O)NCC23CCC(CC21)O3 (stereo not given)	.	.	6.8%	.
SMILES	AmpC detergent	Sm TGR block	Giardia FBPA inh	AmpC inh no detg
C[C@@]12CCC=C[C@H]1[C@H](c1ccoc1)N(Cc1ccccc1)C2=O	-3.2%	35.5µM*	9.6%	17.7%
Cc1cccc(C(=O)Oc2ccc(/C=N/NC(=O)c3ccc(O)cc3)cc2)c1	-2.2%	6.1%	1.0%	14.1µM*
CCc1nc(OCc2ccco2)c2sc3nc4c(cc3c2n1)COC(C)(C)C4	-13.6%	10µM*	-10.1%	-8.5%
CCOC(=O)C1=C(Cc2ccc(OC)cc2)C(=O)c2ccccc2C1=O	0.0%	14.1µM*	1.41µM*	-31.1%
COc1ccc2oc(=O)c(C(=O)Nc3ccc(C(=O)O)cc3)cc2c1	11.3%	0.3%	.	.
COc1ccc(CN2CC[C@H]3C=CCc4cccc(c43)C2)cc1	2.0%	28.2µM*	.	-14.3%
O=C(Nc1ccccc1)NC1CCS(=O)(=O)C1 (stereo not given)	-0.1%	-3.7%	-0.2%	-12.3%
CC(C)(C)C(=O)NNC(=O)c1cc2sccc2s1	-8.1%	10.8%	5.3%	30.4%
Cc1ccc(C)c(N(CC(=O)NCCSCc2ccco2)S(C)(=O)=O)c1	?	20µM*	-11.7%	69.7%
CCN(C(=O)CN1C(=O)c2ccccc2Sc2ccc(C(=O)OC)cc21)c1cccc(C)c1	15.5%	8.1%	.	.
O=c1c(-c2ccc(Br)cc2)[n+]([O-])c2ccccc2n1OCc1ccccc1	-0.3%	-5.1%	1.6%	-11.5%
Cc1cccc2cc3c(NC(=O)C(C)(C)C)nn(CC(C)C)c3nc12	4.3%	-4.8%	5.6%	39.7%
CC1Cc2ccccc2N1S(=O)(=O)c1cnc(Cl)c(Br)c1 (stereo not given)	1.1%	7.94µM*	1.4%	-9.8%
CN1Cc2sc(NC(=S)NC(=O)c3ccccc3)c(C#N)c2CC1(C)C	3.1%	31.6µM*	-23.4%	-1.8%
CCOC(=O)C(=Cc1ccc(Br)cc1)C(=O)OCC	-16.6%	3.55µM*	-15.1%	-11.3%
Cc1nnsc1C(=O)Oc1ccc(Cl)cc1	5.8%	-30.4%	.	.
CN(c1ccccc1)S(=O)(=O)c1cccc(NC(=O)COC(=O)C2CCCCC2)c1	-2.5%	-31.2%	-8.8%	3.55µM*
CC1=CC(=O)C(C(C)C)=CC1=NC(=O)c1ccc(C)cc1	-7.7%	3.16µM*	-18.1%	-14.7%
CC1CCC2C(=O)N3CCCC3C(=O)N2C1c1ccc(Br)cc1 (stereo not given)	.	.	-3.0%[12.9 µM]	.
Cc1ccccc1-c1nn2c(=O)cc(CN3CCN(C(=O)/C=C/c4ccccc4)CC3)nc2s1	-4.2%	39.8µM*	.	.
CCCCCC(=O)Nc1cccc(C2=NOC3(C2)C[C@H](C(N)=O)N(C(=O)COc2ccc(Cl)cc2)C3)c1 (stereo not given in full)	-6.5%	11.6%	-1.6%	126.6%
COc1ccc2nc(Nc3nc4cc5c(cc4s3)OCO5)sc2c1	2.4%	-18.9%	5.7%	22.4µM*
O=C1C(Cl)=C(N2CCCCCC2)C(=O)N1c1ccccc1Cl	2.1%	3.0%	3.0%	-40.1%
Cc1ccc(N(CC(=O)NCc2ccco2)S(=O)(=O)c2ccccc2)cc1	8.4%	25.1µM*	3.4%	-21.5%
O=C(c1ccc(CNS(=O)(=O)c2ccccc2)cc1)N1CCC2(CC1)OCCO2	0.5%	39.8µM*	-9.1%	7.9%
CC(C)C(=O)NC(NC(=S)Nc1cccc2cccnc12)C(Cl)(Cl)Cl (stereo not given)	-3.2%	-0.6%	.	10µM*
O=C(Cc1cn(-c2ccccc2)nc1-c1ccccc1)N1CCCCC1	4.4%	21.6%	2.2%	37.5%

Screening data: PubChem, National Center for Advancing Translational Sciences (NCATS)
